Results filed as inconclusive are left out. A call without a number means that no potency is given here. Active and inactive are the calls of the source. The call rests on the fitted dose curve; in most records, active means well fitted inhibition curve with a large enough effect; inconclusive means small, poorly fitted or top-dose-only effect; inactive means flat fitted curve, though single readings scatter. Where a SMILES comes first, the peptide text is derived from it. Bridges are numbered along the chain shown (N, C = ends). [ ]: non-standard residue; d: D form. hArg = N=C(N)NCCCC[C@H](N)C(=O)O; Mpa = O=C(O)CCS
Potency means the concentration at half of the fitted maximal effect.

For the first assay, the system named is AS120. The experiment in a line: qHTS profiling for inhibitors of Plasmodium falciparum proliferation (AID 504749). Further: nearly all actives have a fitted effect of over 60% in size. The note with it: P. falciparum in erythrocytes, SYBR Green DNA, 72 h; series mostly up to 28.7 µM. In a few lines:
(§1)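 Infected RBCs, 0.3% parasitemia/2.5% Hct final; cpd 72 h, 37 C, 5% CO2; lysis buffer with saponin/triton/SYBR Green I, o/n RT dark; FI 485/535; norm. to artemisinin (0.29 uM) and DMSO.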
In general terms: In qHTS, concentration-response curves come from the screen itself.
For `O=C(c1ccccc1)C(O)c1ccccc1` (stereo not given), the Potency entry was “inactive”.

`CCCCCCCC(=O)OCC(COC(=O)CCCCCCC)OC(=O)CCCCCCC`: the Potency result was “inactive”.

Consider `COc1nccnc1NS(=O)(=O)c1ccc(N)cc1`, for which the Potency entry was “inactive”.

On to `Nc1ccc(S(=O)(=O)c2ccc(N)cc2)cc1`, for which the Potency entry was “inactive”.

Regarding `O=C(O)c1ccc(OCCCOc2ccc(C(=O)O)cc2)cc1`, the Potency entry is “inactive”.

As for `Cc1c(NC(=O)c2cccnc2)c(=O)n(-c2ccccc2)n1C`, the Potency result was “inactive”.

`Cc1cccc(C)c1NC(=O)CC12CCCN1CCC2`: the Potency entry was “inactive”.

As to `C[C@H]1COc2c(C3(N)CC3)c(F)cc3c(=O)c(C(=O)O)cn1c23`, the Potency entry is “inactive”.

With `CC(C)=CCC/C(C)=C/CO`, the Potency result is “inactive”.

For `CC(=O)Oc1cccc(O)c1`, the Potency result is “inactive”.

Turning to `COc1ccc(C(=O)NCc2ccc(OCCN(C)C)cc2)cc1OC`, the Potency result was “inactive”.

In the case of `CCOc1cc(NC(C)=O)ccc1C(=O)OC`, the Potency result is “inactive”.

With `CCN1CC(CCN2CCOCC2)C(c2ccccc2)(c2ccccc2)C1=O` (stereo not given), the Potency entry is “inactive”.

Consider `NC(=O)[C@@H]1CSSCCC(=O)N[C@@H](CCCCN=C(N)N)C(=O)NCC(=O)N[C@@H](CC(=O)O)C(=O)N[C@@H](Cc2c[nH]c3ccccc23)C(=O)N2CCC[C@H]2C(=O)N1` ([Mpa][hArg]GDWPC-NH2; disulfide 1-7), for which the Potency result was “inactive”.

Turning to `Cc1[nH]c(C)c(Cl)c(=O)c1Cl`, the Potency entry was “inactive”.

Turning to `CC(=O)N[C@@H](Cc1ccc(O)cc1)C(=O)O`, the Potency result was “inactive”.

`C[C@@H]1O[C@@H](OC[C@H]2O[C@@H](Oc3c(-c4ccc(O)c(O)c4)oc4cc(O)cc(O)c4c3=O)[C@H](O)[C@@H](O)[C@@H]2O)[C@H](O)[C@H](O)[C@H]1O`: the Potency result is “inactive”.

As to `CC(CSC(=O)c1ccccc1)C(=O)N1C[C@@H](Sc2ccccc2)C[C@H]1C(=O)O` (stereo not given in full), the Potency entry is “inactive”.

As for `O[C@@H]1CO[C@H]2[C@@H]1OC[C@@H]2O`, the Potency result was “inactive”.

As for `Cc1c(I)c(=O)n(-c2ccccc2)n1C`, the Potency entry is “inactive”.

As for `NCc1ccc(S(N)(=O)=O)cc1`, the Potency result is “inactive”.

Regarding `O=C(O)CCCCC1CCSS1` (stereo not given), the Potency entry was “inactive”.

Take `CCS(=O)(=O)CCn1c([N+](=O)[O-])cnc1C`: the Potency result is “inactive”.

Take `COc1ccc(NS(=O)(=O)c2ccc(N)cc2)nn1`: the Potency result was “inactive”.

For `CCCCCCCCCCOc1cc2c(=O)c(C(=O)OCC)c[nH]c2cc1OCC`, the Potency was 2 nM (active).

As to `O=C(OOC(=O)c1ccccc1)c1ccccc1`, the Potency entry was “inactive”.

Turning to `CCCCCCCCCCC(CO)CCCCCCCC` (stereo not given), the Potency entry is “inactive”.

Consider `CN(C/C=C/C#CC(C)(C)C)Cc1cccc2ccccc12`, for which the Potency entry was “inactive”.

For another assay, the system named is ATS189. The description is as above. The settings on record: P. falciparum in erythrocytes, SYBR Green DNA, 72 h; series mostly up to 28.7 µM. In a few lines:
as §1
On to `COc1ccc2cc(CCC(C)=O)ccc2c1`, for which the Potency result was “inactive”.

In the case of `O=C(c1ccccc1)C(O)c1ccccc1` (stereo not given), the Potency entry was “inactive”.

As for `CCCCCCCC(=O)OCC(COC(=O)CCCCCCC)OC(=O)CCCCCCC`, the Potency result was “inactive”.

In the case of `COc1nccnc1NS(=O)(=O)c1ccc(N)cc1`, the Potency result was “inactive”.

For the compound `Nc1ccc(S(=O)(=O)c2ccc(N)cc2)cc1`, the Potency result was “inactive”.

On to `O=C(O)c1ccc(OCCCOc2ccc(C(=O)O)cc2)cc1`, for which the Potency entry was “inactive”.

As for `Cc1c(NC(=O)c2cccnc2)c(=O)n(-c2ccccc2)n1C`, the Potency result was “inactive”.

In the case of `Cc1cccc(C)c1NC(=O)CC12CCCN1CCC2`, the Potency result was “inactive”.

For the compound `C[C@H]1COc2c(C3(N)CC3)c(F)cc3c(=O)c(C(=O)O)cn1c23`, the Potency entry is “inactive”.

In the case of `CC(C)=CCC/C(C)=C/CO`, the Potency result is “inactive”.

In the case of `CC(=O)Oc1cccc(O)c1`, the Potency entry is “inactive”.

With `COc1ccc(C(=O)NCc2ccc(OCCN(C)C)cc2)cc1OC`, the Potency result was “inactive”.

For the compound `CCOc1cc(NC(C)=O)ccc1C(=O)OC`, the Potency result was “inactive”.

Take `NC(=O)[C@@H]1CSSCCC(=O)N[C@@H](CCCCN=C(N)N)C(=O)NCC(=O)N[C@@H](CC(=O)O)C(=O)N[C@@H](Cc2c[nH]c3ccccc23)C(=O)N2CCC[C@H]2C(=O)N1` ([Mpa][hArg]GDWPC-NH2; disulfide 1-7): the Potency result is “inactive”.

As for `Cc1[nH]c(C)c(Cl)c(=O)c1Cl`, the Potency result was “inactive”.

`CC(=O)N[C@@H](Cc1ccc(O)cc1)C(=O)O`: the Potency entry was “inactive”.

In the case of `C[C@@H]1O[C@@H](OC[C@H]2O[C@@H](Oc3c(-c4ccc(O)c(O)c4)oc4cc(O)cc(O)c4c3=O)[C@H](O)[C@@H](O)[C@@H]2O)[C@H](O)[C@H](O)[C@H]1O`, the Potency result was “inactive”.

In the case of `CC(CSC(=O)c1ccccc1)C(=O)N1C[C@@H](Sc2ccccc2)C[C@H]1C(=O)O` (stereo not given in full), the Potency entry was “inactive”.

Regarding `O[C@@H]1CO[C@H]2[C@@H]1OC[C@@H]2O`, the Potency result was “inactive”.

For the compound `Cc1c(I)c(=O)n(-c2ccccc2)n1C`, the Potency entry was “inactive”.

As to `O=C(O)CCCCC1CCSS1` (stereo not given), the Potency entry is “inactive”.

As to `CCS(=O)(=O)CCn1c([N+](=O)[O-])cnc1C`, the Potency entry was “inactive”.

For `COc1ccc(NS(=O)(=O)c2ccc(N)cc2)nn1`, the Potency entry is “inactive”.

For `CCCCCCCCCCOc1cc2c(=O)c(C(=O)OCC)c[nH]c2cc1OCC`, the Potency is 1.3 nM (active).

Turning to `O=C(OOC(=O)c1ccccc1)c1ccccc1`, the Potency entry was “inactive”.

With `CCCCCCCCCCC(CO)CCCCCCCC` (stereo not given), the Potency result was “inactive”.

As to `CN(C/C=C/C#CC(C)(C)C)Cc1cccc2ccccc12`, the Potency entry was “inactive”.

These data come from PubChem BioAssay (NCATS).
